Assay [1] in a line: Nuclear factor erythroid 2-related factor 2/antioxidant responsive element (Nrf2/ARE) small molecule agonists: qHTS cell viability counter screen in human keratinocytes (AID 1919968; active means well fitted curve in the direction sought with a large enough effect in the repeat runs; an effect the other way counts as inactive or inconclusive; further: nearly all actives have a fitted effect of over 55% in size; further: potency means the concentration at half of the fitted maximal effect). The method, boiled down: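 Seed 1,500 KeratinoSens cells per well, then incubate 5 h at 37 C/5% CO2. Add compounds in DMSO and incubate 23 h. Add CellTiter-Fluor, wait 1 h and read fluorescence.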

Assay [2] concerns the target Gonadotropin-releasing hormone receptor (Homo sapiens) (UniProt P30968). Kind of assay: Human gonadotropin-releasing hormone receptor (GnRHR) small molecule agonists, calcium flux assay in GnRHR-HEK293 cells (AID 1920063). Further: nearly all actives have a fitted effect of over 35% in size. The method, boiled down:
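Cells: HEK293 stably expressing human GnRHR. Steps: overnight (18 h) culture, 1 h calcium dye loading at 37 C, compound addition, kinetic fluorescence read at 480/540 nm. Each compound tested at 15 concentrations in triplicate.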
(A change in cytosolic calcium serves as a functional read-out for many receptors and channels.)

The target in assay [3] is KiSS-1 receptor (Homo sapiens) (UniProt Q969F8). The experiment in a line: Human kisspeptin (KISS1R) small molecule agonists, calcium flux assay in KISS1R-HEK293 cells (AID 1920064; active means well fitted curve in the direction sought with a large enough effect in the repeat runs; an effect the other way counts as inactive or inconclusive). The method, boiled down: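 Cells plated and incubated 18 h; dye added, 1 h at 37 C; compounds in DMSO pinned in; signal read at 480/540 nm every second for 3 min. Each compound tested at 15 concentrations in triplicate.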
Chain of KiSS-1 receptor (Homo sapiens) (Q969F8 whole entry, looked up): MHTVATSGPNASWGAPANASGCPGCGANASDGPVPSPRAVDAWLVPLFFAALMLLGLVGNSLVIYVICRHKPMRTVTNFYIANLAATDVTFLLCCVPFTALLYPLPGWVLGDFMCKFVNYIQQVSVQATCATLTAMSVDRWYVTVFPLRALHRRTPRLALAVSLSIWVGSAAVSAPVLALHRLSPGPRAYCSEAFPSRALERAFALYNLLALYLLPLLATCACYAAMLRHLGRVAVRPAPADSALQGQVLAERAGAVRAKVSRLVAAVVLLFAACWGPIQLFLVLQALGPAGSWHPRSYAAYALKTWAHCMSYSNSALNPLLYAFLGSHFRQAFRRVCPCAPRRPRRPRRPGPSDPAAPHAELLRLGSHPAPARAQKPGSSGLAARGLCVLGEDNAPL

The nature of assay [4]: G protein-coupled receptor (GPCR) small molecule agonists, calcium flux assay: HEK293 wild type cell line counter screen (AID 1920065). Put shortly: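 Counter-screen of the Tox21 10K library for non-specific calcium release: dye-loaded cells received compounds in DMSO and were monitored by kinetic fluorescence (480/540 nm, 3 min). Fifteen concentrations, run in triplicate.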

The nature of assay [5]: p53 small molecule agonists, cell-based qHTS assay with human liver microsomes (AID 1963577). Put shortly: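 p53RE-bla reporter cells were pre-incubated 5 h at 37 C, then treated with compounds plus human liver microsomes (0.5 mg/mL final) and NADPH (0.5 mg/mL final) for 16 h at 37 C. Beta-lactamase activity was read by LiveBLAzer fluorescence after 2 h at room temperature.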
For orientation: In qHTS, concentration-response curves come from the screen itself.

Assay [6] in a line: p53 small molecule agonists, cell-based qHTS assay with rat liver microsomes (AID 1963578). Put shortly:
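p53RE-bla cells were exposed to compounds together with rat liver microsomes (0.5 mg/mL final) and NADPH (0.5 mg/mL final) for 16 h at 37 C, then read by LiveBLAzer beta-lactamase fluorescence after 2 h at room temperature.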

Assay [7] in a line: p53 small molecule agonists, cell-based qHTS assay with human liver microsomes: qHTS cell viability counter screen (AID 1963579). Further: nearly all actives have a fitted effect of over 45% in size. Put shortly:
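p53RE-bla cells (4,000/well) were pre-incubated 5 h at 37 C, then given compounds in DMSO plus human liver microsomes (0.5 mg/mL final) and NADPH (0.5 mg/mL final) for 16 h at 37 C. Viability was read by CellTiter-Glo luminescence.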

Assay [8] can be described thus: p53 small molecule agonists, cell-based qHTS assay with rat liver microsomes: qHTS cell viability counter screen (AID 1963580). Further: nearly all actives have a fitted effect of over 45% in size. The method, boiled down: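 HCT-116 p53RE-bla, 4,000 cells/well, 5 h pre-incubation; cpd + rat liver microsomes 0.5 mg/mL + NADPH 0.5 mg/mL (final); 16 h, 37 C; CellTiter-Glo, 30 min RT; luminescence.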
A short description of assay [9]: p53 small molecule agonists, cell-based qHTS assay: qHTS cell viability counter screen (AID 1963581). Further: nearly all actives have a fitted effect of over 45% in size. Put shortly:
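Cells: HCT-116 with p53 response element-driven beta-lactamase. Treatment: 16 h, 37 C, compounds in DMSO. Read: CellTiter-Glo luminescence after 30 min RT.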

Assay [10] deals with 5-hydroxytryptamine receptor 2A (Homo sapiens) (UniProt P28223). Kind of assay: 5-hydroxytryptamine receptor 2A (HTR2A) small molecule antagonists, cell-based qHTS assay (AID 1963586). Further: nearly all actives have a fitted effect of over 45% in size. Put shortly: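 Antagonist-mode intracellular calcium assay: DOI (4 nM) added after 5 min compound pre-incubation at room temperature to dye-loaded HTR2A-CHO cells. Fluorescence followed for 3 min, sampled every second.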
Chain of 5-hydroxytryptamine receptor 2A (Homo sapiens) (P28223 whole entry, looked up): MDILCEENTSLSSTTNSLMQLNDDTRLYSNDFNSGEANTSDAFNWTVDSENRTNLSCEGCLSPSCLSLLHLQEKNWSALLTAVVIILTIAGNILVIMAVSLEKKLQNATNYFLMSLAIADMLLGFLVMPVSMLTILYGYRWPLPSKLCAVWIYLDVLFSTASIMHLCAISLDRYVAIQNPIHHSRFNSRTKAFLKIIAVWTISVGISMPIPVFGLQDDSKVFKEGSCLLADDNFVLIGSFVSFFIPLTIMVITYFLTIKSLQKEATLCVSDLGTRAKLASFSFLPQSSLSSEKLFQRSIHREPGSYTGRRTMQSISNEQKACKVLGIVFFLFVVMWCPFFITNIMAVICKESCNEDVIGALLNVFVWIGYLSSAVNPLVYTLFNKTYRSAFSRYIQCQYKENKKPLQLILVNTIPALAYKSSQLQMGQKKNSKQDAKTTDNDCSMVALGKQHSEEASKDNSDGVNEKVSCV

Assay [11] has the same target. The experiment in a line: 5-hydroxytryptamine receptor 2A (HTR2A) small molecule agonists, cell-based qHTS assay (AID 1963587). Further: nearly all actives have a fitted effect of over 30% in size. The method, boiled down:
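Kinetic calcium-flux fluorescence (2 min, 1 sec intervals) after compound addition in agonist mode. HTR2A-CHO cells were cultured 18 h, then dye-loaded 1 h at 37 C.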

The target of assay [12] is Muscarinic acetylcholine receptor M1 (Homo sapiens) (UniProt P11229). Kind of assay: Cholinergic receptor muscarinic 1 (CHRM1) small molecule antagonists, cell-based qHTS assay (AID 1963588). Further: nearly all actives have a fitted effect of over 40% in size. Further: potency means the concentration at half of the fitted maximal effect. Put shortly: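 CHRM1-CHO calcium-flux assay, antagonist mode. Cells were seeded 18 h, dye-loaded 1 h at 37 C and given compound for 5 min at RT, then acetylcholine was added at 50nM. FDSS fluorescence was read 3 min; 15 concentrations, three runs.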
Chain of Muscarinic acetylcholine receptor M1 (Homo sapiens) (P11229 whole entry, looked up): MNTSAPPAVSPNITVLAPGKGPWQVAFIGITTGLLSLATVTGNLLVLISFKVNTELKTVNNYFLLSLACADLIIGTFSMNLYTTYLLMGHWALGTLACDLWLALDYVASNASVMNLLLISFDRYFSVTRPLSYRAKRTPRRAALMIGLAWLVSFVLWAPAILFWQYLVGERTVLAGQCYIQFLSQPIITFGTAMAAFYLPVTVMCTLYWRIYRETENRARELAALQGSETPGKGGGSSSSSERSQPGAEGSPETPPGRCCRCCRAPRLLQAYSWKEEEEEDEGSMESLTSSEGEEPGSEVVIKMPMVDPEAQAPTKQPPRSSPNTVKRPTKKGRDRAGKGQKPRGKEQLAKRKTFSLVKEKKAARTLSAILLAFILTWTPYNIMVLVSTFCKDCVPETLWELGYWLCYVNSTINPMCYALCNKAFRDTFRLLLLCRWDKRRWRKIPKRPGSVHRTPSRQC

Assay [13] shares this target. Kind of assay: Cholinergic receptor muscarinic 1 (CHRM1) small molecule agonists, cell-based qHTS assay (AID 1963589). Further: nearly all actives have a fitted effect of over 35% in size. The method, boiled down:
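Agonist-mode qHTS in CHO cells stably carrying human muscarinic M1. Intracellular calcium is tracked by fluorescence every second after compound transfer; each compound runs at 15 concentrations in three independent runs.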

Assay [14] is described as follows: cAMP Responsive Elements (CRE) small molecule agonists, cell-based qHTS assay (AID 1963590). The method, boiled down:
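Agonist mode qHTS in CRE-bla HEK 293T cells: compounds dosed from DMSO for 3 h at 37 C/5% CO2, followed by LiveBLAzer B/G FRET substrate for 2 h at room temperature.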

A short description of assay [15]: cAMP Responsive Elements (CRE) small molecule antagonists, cell-based qHTS assay (AID 1963591; active means well fitted inhibition curve with a large enough effect in the signal ratio in the repeat runs, not every such curve was filed as active; the % refers to the signal ratio). The method, boiled down: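 Antagonist mode: test compounds are co-incubated with the adenylyl cyclase activator NKH477 (0.25 uM final) on CRE-bla HEK293T cells for 3 h at 37 °C, followed by LiveBLAzer substrate loading.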
Assay [16] addresses Beta-2 adrenergic receptor (Homo sapiens) (UniProt P07550). Kind of assay: Adrenergic beta2 receptor (ADRB2) small molecule antagonists, cell-based qHTS assay (AID 1963592). Further: series mostly up to about 92 µM; nearly all actives have a fitted effect of over 50% in size. Put shortly:
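Cells (CHO, stable ADRB2 overexpression) incubated 18-20hr at 37C; compounds added from DMSO; agonist mix (1nM isoproterenol, 100uM IBMX, 25uM Ro-20-1724) added; 0.5hr RT; d2-cAMP and anti-cAMP-cryptate added; 1hr RT; 665/615 nm read.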

For assay [17] the target is unchanged. Kind of assay: Adrenergic beta2 receptor (ADRB2) small molecule agonists, cell-based qHTS assay (AID 1963593).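 Further: CHO cells stably overexpressing human ADRB2.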 The method, boiled down:
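CHO cells stably over-expressing ADRB2 were plated overnight at 37C, then dosed with compounds plus a stimulation mix containing 100uM IBMX and 25uM Ro-20-1724 for 0.5hr at room temperature. cAMP was measured by HTRF competition, 1hr.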

The target in assay [18] is D(2) dopamine receptor (Homo sapiens) (UniProt P14416). The experiment in a line: Dopamine D2 receptor (DRD2) small molecule agonists, cell-based qHTS assay (AID 1963594). Further: nearly all actives have a fitted effect of over 35% in size. Put shortly:
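cAMP accumulation in DRD2-HEK293 cells measured by HTRF after 1 h detection; compounds added 10 min before NKH477 (200nM […]) forskolin-analogue stimulation, 30 min at room temperature, with Ro20-1724 present at 0.1 mM final.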

Assay [19] has the same target. Kind of assay: Dopamine D2 receptor (DRD2) small molecule antagonists, cell-based qHTS assay (AID 1963595; active means well fitted inhibition curve with a large enough effect in the signal ratio in the repeat runs, with a control signal flat; the % refers to the signal ratio). The method, boiled down: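 HEK293 cells stably expressing DRD2, preincubated with 0.1 mM Ro20-1724 and compounds 10 min, were stimulated with 200 nM NKH477 plus 12 nM quinpirole for 30 min at room temperature; cAMP measured by HTRF (665/620 nm).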
Assay [20] in a line: p53 small molecule agonists, cell-based qHTS assay (AID 1963582; active means well fitted activation curve with a large enough effect in the signal ratio in the repeat runs, not every such curve was filed as active; the % refers to the signal ratio). Put shortly:
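Quantitative HTS in p53RE-bla cells: after a 5 h settling period, compounds delivered in DMSO were left on cells for 16 h at 37 C, and reporter induction was measured as fluorescence following 2 h substrate loading.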

Inconclusive results are not listed. Calls of active or inactive are those of the source. Unless noted, the call rests on the fitted dose curve.

Chain of Gonadotropin-releasing hormone receptor (Homo sapiens) (P30968 whole entry, looked up): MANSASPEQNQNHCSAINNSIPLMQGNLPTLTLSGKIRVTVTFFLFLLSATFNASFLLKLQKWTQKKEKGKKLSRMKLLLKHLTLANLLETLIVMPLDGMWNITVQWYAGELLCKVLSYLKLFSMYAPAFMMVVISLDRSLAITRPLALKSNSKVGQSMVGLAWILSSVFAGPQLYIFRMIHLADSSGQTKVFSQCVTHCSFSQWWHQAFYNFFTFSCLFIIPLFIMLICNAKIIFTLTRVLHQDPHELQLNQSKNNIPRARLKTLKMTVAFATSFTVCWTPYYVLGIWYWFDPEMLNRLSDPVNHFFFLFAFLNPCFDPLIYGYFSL
Chain of Beta-2 adrenergic receptor (Homo sapiens) (P07550 whole entry, looked up): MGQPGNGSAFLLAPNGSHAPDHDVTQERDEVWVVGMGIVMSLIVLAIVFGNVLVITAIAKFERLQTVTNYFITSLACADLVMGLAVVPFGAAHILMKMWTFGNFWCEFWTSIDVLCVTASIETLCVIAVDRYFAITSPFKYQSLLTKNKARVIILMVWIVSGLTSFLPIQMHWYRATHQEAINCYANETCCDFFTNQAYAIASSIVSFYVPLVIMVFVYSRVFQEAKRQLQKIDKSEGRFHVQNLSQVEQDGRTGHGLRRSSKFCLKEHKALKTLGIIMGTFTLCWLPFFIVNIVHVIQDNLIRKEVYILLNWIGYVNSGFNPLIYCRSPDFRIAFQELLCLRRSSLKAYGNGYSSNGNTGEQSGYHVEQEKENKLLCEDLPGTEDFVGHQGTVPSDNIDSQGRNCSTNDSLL
Chain of D(2) dopamine receptor (Homo sapiens) (P14416 whole entry, looked up): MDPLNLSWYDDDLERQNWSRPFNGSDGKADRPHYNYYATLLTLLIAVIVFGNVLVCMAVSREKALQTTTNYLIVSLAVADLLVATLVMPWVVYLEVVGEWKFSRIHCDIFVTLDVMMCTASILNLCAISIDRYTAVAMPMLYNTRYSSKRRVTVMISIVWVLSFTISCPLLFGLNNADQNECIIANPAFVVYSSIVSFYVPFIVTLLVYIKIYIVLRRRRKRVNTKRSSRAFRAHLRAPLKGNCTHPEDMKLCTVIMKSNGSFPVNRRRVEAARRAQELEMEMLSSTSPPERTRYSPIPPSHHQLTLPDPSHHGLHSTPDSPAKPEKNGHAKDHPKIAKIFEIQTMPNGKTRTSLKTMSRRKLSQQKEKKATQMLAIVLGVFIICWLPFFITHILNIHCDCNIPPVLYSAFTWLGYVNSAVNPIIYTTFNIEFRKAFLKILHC

Regarding `Nc1cnn(-c2ccccc2)c(=O)c1Cl`, the Potency result in [1], in assay [2], in [3], in assay [4], in assay [5] and in assay [6] was “inactive” each time. The Potency entry in assay [7], in [8], in assay [9], in assay [10], in [11] and in assay [12] was “inactive” each time. The Potency result in assay [13], in [14], in [15], in assay [16], in assay [17] and in assay [18] was “inactive” in each case. Further, the Potency result in [19] was “inactive”.

With `CCC(CC)Nc1c([N+](=O)[O-])cc(C)c(C)c1[N+](=O)[O-]`, the Potency result in [1], in assay [2], in assay [3], in assay [4], in assay [5] and in assay [6] was “inactive” in each case. For the same molecule, the Potency result in assay [7], in assay [8], in [9], in assay [10], in assay [11] and in assay [12] was “inactive” throughout. For the same molecule, the Potency entry in assay [14], in assay [15], in assay [16], in assay [17] and in assay [19] was “inactive” throughout.

Consider `C(CCOCC1CO1)COCC1CO1` (stereo not drawn), for which the Potency result in assay [1], in assay [2], in assay [3], in assay [4], in [5] and in assay [6] was “inactive” each time. The Potency result in [7], in [8], in assay [9], in assay [20], in assay [10] and in assay [11] was “inactive” throughout. Moreover, the Potency entry in assay [12], in assay [13], in assay [14], in assay [15], in assay [16] and in assay [18] was “inactive” in each case.

For the molecule `Clc1ccc(Cl)c(Cl)c1`, the Potency entry in [1], in assay [2], in [3], in assay [4], in assay [5] and in assay [6] was “inactive” throughout. For the same molecule, the Potency result in assay [7], in assay [8], in assay [9], in assay [20], in [10] and in [11] was “inactive” in each case. Besides, the Potency entry in assay [12], in [13], in assay [14], in assay [15], in assay [16] and in assay [17] was “inactive” each time. Besides, the Potency entry in assay [18] and in [19] was “inactive” in each case.

On to `CC(C)C(C)(N)C#N` (stereo not drawn), for which the Potency result in assay [1], in [2], in assay [3], in assay [4], in assay [5] and in assay [6] was “inactive” each time. In addition, the Potency result in assay [7], in assay [8], in [9], in assay [20], in assay [11] and in assay [12] was “inactive” each time. The Potency result in assay [13], in assay [14], in assay [15], in assay [16], in assay [18] and in [19] was “inactive” in each case.

As to `CC1CC(CC2CCC(N)C(C)C2)CCC1N` (stereo not drawn), the figures for the Potency in assay [1] and in [12] were 7.82 µM (active) and 6.04 µM (active), respectively. Moreover, the Potency result in [2], in assay [3], in assay [4], in [5], in assay [6] and in assay [7] was “inactive” throughout. Also, the Potency result in assay [8], in [20], in [10], in assay [11], in [13] and in assay [14] was “inactive” throughout. Moreover, the Potency result in assay [15], in assay [16], in [18] and in assay [19] was “inactive” in each case.

As to `Nc1cc(Cl)cc(Cl)c1`, the Potency entry in assay [1], in [2], in assay [3], in assay [4], in assay [5] and in [6] was “inactive” throughout. Moreover, the Potency result in [7], in assay [8], in [9], in assay [10], in [11] and in assay [12] was “inactive” each time. Besides, the Potency entry in assay [13], in [14], in assay [15], in assay [16], in assay [18] and in [19] was “inactive” in each case.
